Test results published in PubChem BioAssay AID1063 (University of Pittsburgh Molecular Library Screening Center, 2008).
Several values for one entry are separate records, joined by “and”; a condition that tells them apart may be missing. Identical values can stand only once. About 18,000 (9%) of roughly 200,000 compounds were called active. Rule as the data show it: active = inhibition above about 50%; inactive = the rest. Only a selection was taken, and actives are over-represented in it overall. A structure can be active in one record and inactive in another.

Experiment: antileishmanial activity against promastigotes – primary screen (AID 1063);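 also: promastigotes grown with compound for 44 hours at 28 °C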
Settings: Leishmania major promastigotes, resazurin fluorescence viability; at 10 µM; stronger effect = higher value

Which inhibition does the source give for `S=c1[nH]ccn1-c1ccc(Cl)cc1` here?
Its inhibition is -8.82% (inactive).

For `O=C(COC(=O)CCc1ccc(S(=O)(=O)N2CCOCC2)cc1)Nc1cccc(Cl)c1`, which inhibition is on record?
Its inhibition is -4.95% (inactive).

With `Cc1ccnc(Nc2nc3ccccc3s2)n1` as the compound, how does the inhibition read?
The inhibition was 11.8% (inactive).

Which inhibition does the source give for `Cn1nc(-c2ccc(N3CCOCC3)c(NC(=O)c3ccccc3)c2)c2ccccc2c1=O` here?
The inhibition was 77% (active).

For `COc1ccccc1C(=O)Nc1ccc(NC(=O)c2ccco2)c(C)c1`, which inhibition is on record?
Its inhibition is 3.48% (inactive).

With `CC(=O)Nc1ccc(NC(=S)NC(=O)/C=C/c2ccccc2)cc1` as the compound, how does the inhibition read?
The inhibition was -1.29% (inactive).

With `Cc1cc(C)n(CC(O)CN(c2ccccc2)S(=O)(=O)c2ccc3ccccc3c2)n1` (centres undefined) as the compound, how does the inhibition read?
The inhibition was 61.1% (active).

With `COc1ccc(S(=O)(=O)Nc2ccc(O)c(Sc3nc4ccccc4s3)c2)cc1` as the compound, how does the inhibition read?
Its inhibition is 2.71% (inactive).

With `Fc1cccc2ncnc(OCc3ccccc3)c12` as the compound, how does the inhibition read?
The inhibition was -9.83% (inactive).

Which inhibition does the source give for `COc1ccccc1N1CCN(C(=O)c2c(-c3c(Cl)cccc3Cl)noc2C)CC1` here?
Its inhibition is 98.5% (active).

With `COCCCNC(=O)CNC(=S)N(Cc1cc(OC)c(OC)c(OC)c1)C1CCCC1` as the compound, how does the inhibition read?
The inhibition was -3.29% (inactive).

Which inhibition does the source give for `CC1CCN(S(=O)(=O)c2ccc(S(=O)(=O)NCc3cccnc3)cc2)CC1` here?
The inhibition was -2.4% (inactive).

Which inhibition does the source give for `Cc1ccc(C)n1NC(=O)c1ccc([N+](=O)[O-])cc1` here?
Its inhibition is -0.24% (inactive).

With `Cc1ccc(C(=O)N2CCCC(c3ccccc3)=N2)cc1` as the compound, how does the inhibition read?
The inhibition was 16.1% (inactive).

With `Cc1ccc(-c2csc(NC(=O)c3cnccn3)n2)cc1C` as the compound, how does the inhibition read?
Its inhibition is -7.05% (inactive).

For `O=C(/C=C/Sc1ncn[nH]1)c1ccc(Cl)cc1`, which inhibition is on record?
Its inhibition is 100% (active).

With `O=C(Nc1ccc2oc(-c3ccccc3F)nc2c1)c1ccco1` as the compound, how does the inhibition read?
The inhibition was 9.45% (inactive).

Which inhibition does the source give for `COC(=O)Cc1ccc(Oc2ncc(C(F)(F)F)cc2Cl)cc1` here?
The inhibition was -7.25% (inactive).

Which inhibition does the source give for `COc1ccc(OCCCn2cccc2/C=C2/C(=N)N3OC(C)=CC3=NC2=O)cc1` here?
Its inhibition is 21.9% (inactive).

With `CCC(C)(C)NC(=O)C(c1cccc(OC)c1OC)N(CC(C)C)C(=O)CCC(=O)Nc1cc(C)on1` (centres undefined) as the compound, how does the inhibition read?
The inhibition was 9.34% (inactive).

Which inhibition does the source give for `CCC(O)C1CCN(Cc2cn(-c3ccc(OC)cc3)nc2-c2cccc(F)c2)CC1` (centres undefined) here?
The inhibition was 30.3% (inactive).

For `Cn1c(=O)c2c(nc(N/N=C/c3cccs3)n2Cc2ccc(Br)cc2)n(C)c1=O`, which inhibition is on record?
The inhibition was 60.3% (active).

For `COc1ccc(NC(=O)N2CCC(Cc3ccccc3)CC2)cc1`, which inhibition is on record?
Its inhibition is -0.62% (inactive).

For `CCC(CC)C(=O)Nc1ccc(S(=O)(=O)Nc2nccs2)cc1`, which inhibition is on record?
Its inhibition is 6.97% (inactive).

For `CCOc1cc(N2CCOCC2)c(OCC)cc1NC(=O)COc1cccc2cccnc12`, which inhibition is on record?
The inhibition was 100% (active).

Which inhibition does the source give for `C=CCn1c(SCC(=O)CC(=O)OCC)nc2cc(C(=O)N3CCC(C(N)=O)CC3)ccc2c1=O` here?
The inhibition was -4.29% (inactive).

For `Cc1cccc(C)c1OCC(O)CN1CCCCC1` (centres undefined), which inhibition is on record?
The inhibition was -0.13% (inactive).

With `CNc1[nH]ncc1[N+](=O)[O-]` as the compound, how does the inhibition read?
Its inhibition is -7.01% (inactive).

Which inhibition does the source give for `CC(=O)C1C(c2cccc(Oc3ccccc3)c2)NC(=O)NC1(O)C(F)(F)F` (centres undefined) here?
Its inhibition is -1.39% (inactive).

With `O=C(Nc1nc(-c2cccnc2)cs1)c1ccccc1F` as the compound, how does the inhibition read?
Its inhibition is -2.37% (inactive).

For `O=C(Cc1ccccc1)NC(=S)Nc1ccc(N2CCCCC2)cc1`, which inhibition is on record?
The inhibition was -9.12% (inactive).

With `CC(C)Cc1nn2c(=O)cc(O)nc2s1` as the compound, how does the inhibition read?
Its inhibition is 54.9% (active).

Which inhibition does the source give for `COc1ccc(N(CC(=O)N/N=C/c2cccs2)S(=O)(=O)c2ccc(OC)c(OC)c2)cc1` here?
Its inhibition is 3.63% (inactive).

Which inhibition does the source give for `N#Cc1nc(Cc2ccccc2)oc1NCCc1ccccc1` here?
The inhibition was 0.9% (inactive).

For `CC(C)(c1ccccc1)c1ccc(OCCN)cc1`, which inhibition is on record?
The inhibition was 51.4% (active).

With `CCCn1c(NC(=O)C23CC4CC(CC(O)(C4)C2)C3)nc2ccccc21` as the compound, how does the inhibition read?
The inhibition was -1.31% (inactive).

Which inhibition does the source give for `COc1ccc(C(=O)/C=C/c2ccc(OC3CSC3)cc2)cc1` here?
Its inhibition is 75.7% (active).

For `COc1ccc(CCN(C)C(=O)C2CCCN(Cc3ccc(OC)c(OC)c3)C2)cc1OC` (centres undefined), which inhibition is on record?
The inhibition was -6.68% (inactive) and 55.5% (active).

For `Cc1ccc(OCC(=O)Nc2ccccc2Sc2ccc(Cl)cc2)c([N+](=O)[O-])n1`, which inhibition is on record?
The inhibition was 7.6% (inactive).

For `N#C/C=C(/c1ccc(F)cc1)N1CCOCC1`, which inhibition is on record?
Its inhibition is 1.16% (inactive).

For `O=C(Nc1ccc(Cl)cc1)C1c2cccc[n+]2CC(=O)N1Cc1ccc2c(c1)OCO2` (centres undefined), which inhibition is on record?
Its inhibition is -2.66% (inactive).

For `Cc1ccccc1CSCCNC(=O)c1ccc(Cl)c(S(=O)(=O)N2CCOCC2)c1`, which inhibition is on record?
Its inhibition is 25.1% (inactive).

Which inhibition does the source give for `O=C(CSc1ccc(/C=N/NC(=O)c2cccc(F)c2)o1)Nc1ccccc1` here?
Its inhibition is -5.63% (inactive).

Which inhibition does the source give for `O=C(NCC1CCCO1)c1ccc2ccccc2n1` (centres undefined) here?
Its inhibition is -4.29% (inactive).

Which inhibition does the source give for `Cc1c(CCOC(=O)c2cc([N+](=O)[O-])ccc2Cl)sc[n+]1CCCCS(=O)(=O)[O-]` here?
Its inhibition is -8.59% (inactive).

For `CN(C)c1ccc(CNC23CN4CN(CN(C4)C2)C3)cc1`, which inhibition is on record?
Its inhibition is -1.82% (inactive).

Which inhibition does the source give for `Cc1ccc(-c2csc(NC(=O)Cn3[nH]c(=O)c4ccccc4c3=O)n2)cc1` here?
Its inhibition is 5.27% (inactive).

Which inhibition does the source give for `Cc1cccc(NC(=S)N2CCCC(c3nc4ccccc4[nH]3)C2)c1` (centres undefined) here?
Its inhibition is 99.1% (active).

With `CCc1ccc(OCC(=O)OCC(=O)c2c(N)n(C)c(=O)n(C)c2=O)cc1` as the compound, how does the inhibition read?
The inhibition was -8.87% (inactive).
